This note sets out measurements from PubChem BioAssay.

Holding throughout (assay): modulators of BK channel variants, profiling panel, selectivity assay, cell-based, U2OS BacMam, thallium flux, beta subunits (AID 1259406);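 further: initial slope of Thallos dye fluorescence rise after thallium is added; log ratio against the mean of 0.3% DMSO vehicle wells on the same plate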
In test [1] the test system is F380Y/beta2Delta. The settings on record: at 30 µM.
Test [2] has as its system F380Y/beta4. The settings on record: at 30 µM.
The target in test [3] is Calcium-activated potassium channel subunit alpha-1 (Homo sapiens) + Leucine-rich repeat-containing protein 26 (Homo sapiens) (UniProt Q12791+Q2I0M4). The note with it: F380Y/Slo1WT/gamma1, at 30 µM.
Calcium-activated potassium channel subunit alpha-1 (Homo sapiens) + Leucine-rich repeat-containing protein 26 (Homo sapiens), sequence (Q2I0M4 whole entry, looked up, one chain of several): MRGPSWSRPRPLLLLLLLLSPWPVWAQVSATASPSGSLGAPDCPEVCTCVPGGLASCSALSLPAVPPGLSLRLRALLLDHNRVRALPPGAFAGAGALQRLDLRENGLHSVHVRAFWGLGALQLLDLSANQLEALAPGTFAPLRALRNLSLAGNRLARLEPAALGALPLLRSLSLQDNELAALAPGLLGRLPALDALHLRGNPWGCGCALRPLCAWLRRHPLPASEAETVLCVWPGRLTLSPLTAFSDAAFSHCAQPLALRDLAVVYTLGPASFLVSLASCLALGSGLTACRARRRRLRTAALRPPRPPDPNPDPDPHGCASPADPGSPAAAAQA
The test system of test [4] is R275C. The note with it: at 30 µM.
The test system of test [5] is R275C/beta1. The settings on record: at 30 µM.
Test [6] has as its system R275C/beta2Delta. The settings on record: at 30 µM.
The test system of test [7] is R275C/beta4. The settings on record: at 30 µM.
Test [8] deals with R275C/Slo1WT/beta2. The settings on record: at 30 µM.

Values joined by “and” are separate entries in the source; they are usually repeats but may differ in a detail not shown here. Equal entries are not always repeated. Unmarked numbers belong to inactive results. Active and inactive are the calls of the source.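 How the source made its calls: active means thallium flux through the channel raised or lowered by more than 3 SD from vehicle-only wells, actives on both sides; inactive means the rest.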

Regarding `CN(CCOc1ccc(NS(C)(=O)=O)cc1)CCc1ccc(NS(C)(=O)=O)cc1`, the log fold change Tl+ flux in test [1] was 0.0285; in test [2], 0.0111; in test [3], -0.0274; in test [4], -0.101; in test [5], 0.0214; in test [6], -0.0483. The log fold change Tl+ flux was -9.6e-05 in test [7] and -0.00913 in test [8].

Regarding `CN1CCC(=C2c3ccccc3CCc3sccc32)CC1`, the log fold change Tl+ flux was -0.0147 in test [1]; 0.0222 in test [3]; -0.0315 in test [4]; 0.0886 in test [5]; 0.0371 in test [6].

With `CCOC(=O)O[C@]1(C(=O)OCCl)CC[C@H]2[C@@H]3CCC4=CC(=O)C=C[C@]4(C)[C@H]3[C@@H](O)C[C@@]21C`, the log fold change Tl+ flux in test [1] is -0.0465; in test [2], 0.0515; in test [3], 0.0345; in test [4], -0.0297; in test [5] it was 0.0209; in test [6] it was 0.00232. The log fold change Tl+ flux is 0.00823 in test [7] and 0.00305 in test [8].

Take `Cc1ccc(NC(=O)c2ccc(CN3CCN(C)CC3)cc2)cc1Nc1nccc(-c2cccnc2)n1`: the log fold change Tl+ flux in test [1] was 0.0732; in test [3], -0.0387; in test [4], -0.00147; in test [5] it was 0.00665; in test [6], 0.0291.

As to `Cc1nc2n(c(=O)c1CCN1CCC(c3noc4cc(F)ccc34)CC1)CCCC2`, the log fold change Tl+ flux in test [1] was -0.0407; in test [2], -0.0446; in test [3], -0.0848; in test [4], -0.134 (active); in test [5], -0.00526; in test [6], -0.0361. Further, the log fold change Tl+ flux is -0.0132 in test [7] and 0.0103 in test [8].

Turning to `O=C(c1ccc(F)cc1)C1CCN(CCn2c(=S)[nH]c3ccccc3c2=O)CC1`, the log fold change Tl+ flux in test [1] is -0.00369; in test [2], 0.0138; in test [3] it was -0.000443; in test [4], 0.0338; in test [5], -0.0174; in test [6], -0.00339. Besides, the log fold change Tl+ flux was -0.00101 in test [7] and 0.0813 (active) in test [8].

In the case of `NC(=O)OCC(COC(N)=O)c1ccccc1`, the log fold change Tl+ flux in test [1] was 0.0149; in test [2] it was 0.0205; in test [3], 0.0713; in test [4] it was -0.054; in test [5] it was 0.0281; in test [6] it was 0.019. The log fold change Tl+ flux is -0.0181 in test [7] and 0.0103 in test [8].

For `CCCN1CCCC[C@H]1C(=O)Nc1c(C)cccc1C`, the log fold change Tl+ flux was 0.0505 in test [1]; 0.0334 in test [2]; -0.0126 in test [3]; 0.0086 in test [4]; 0.0221 in test [5]; 0.0105 in test [6]. Also, the log fold change Tl+ flux in test [7] is 0.0113; in test [8], 0.0315.

As to `C[C@@H]1C[C@H]2[C@@H]3C[C@H](F)C4=CC(=O)C(Cl)=C[C@]4(C)[C@@]3(F)[C@@H](O)C[C@]2(C)[C@@]1(O)C(=O)CO`, the log fold change Tl+ flux in test [1] is -0.0145; in test [2], 0.131 (active); in test [3], 0.0637; in test [4], 0.0158; in test [5], 0.354 (active); in test [6], 0.0934. Besides, the log fold change Tl+ flux is 0.148 (active) in test [7] and 0.0468 in test [8].

As to `Clc1ccc2nsnc2c1NC1=NCCN1`, the log fold change Tl+ flux in test [1] was -0.0575; in test [2] it was -0.0136; in test [3], 0.00637; in test [4], 0.0392; in test [5] it was 0.0375; in test [6] it was -0.063. Further, the log fold change Tl+ flux in test [7] is 0.0661; in test [8], 0.00517.

Regarding `COc1ccccc1N1CCN(CC(O)COc2cccc3ccccc23)CC1` (stereo not drawn), the log fold change Tl+ flux in test [1] is -0.0539; in test [2] it was -0.114 (active); in test [3], 0.00615; in test [4] it was -0.067; in test [5], 0.198 (active); in test [6], -0.0952. The log fold change Tl+ flux in test [7] was 0.167 (active); in test [8], -0.0505.

On to `CC(C)(C)C(O)/C=C/c1ccc2c(c1)OCO2` (stereo not drawn), for which the log fold change Tl+ flux in test [1] was -0.034; in test [2] it was 0.0193; in test [3], 0.00833; in test [4] it was -0.0106; in test [5], 0.0195; in test [6] it was -0.0731. The log fold change Tl+ flux in test [7] is -0.0258; in test [8], -0.0107.

As to `COc1ccc(CC2c3cc(OC)c(OC)cc3CC[N+]2(C)CCC(=O)OCCCCCOC(=O)CC[N+]2(C)CCc3cc(OC)c(OC)cc3C2Cc2ccc(OC)c(OC)c2)cc1OC` (stereo not drawn), the log fold change Tl+ flux is -0.00992 in test [1]; -0.0136 in test [3]; -0.0147 in test [4]; 0.0284 in test [5]; -0.0198 in test [6].

For the compound `CC(=O)OCC(=O)NCCCOc1cccc(CN2CCCCC2)c1`, the log fold change Tl+ flux in test [1] is 0.000408; in test [2] it was -0.0388; in test [3], -0.00356; in test [4], -0.0635; in test [5], 0.00812; in test [6] it was 0.0201. In addition, the log fold change Tl+ flux is -0.00407 in test [7] and 0.00881 in test [8].

For `CCOC(=O)[C@H](CCc1ccccc1)N[C@@H](C)C(=O)N1[C@H](C(=O)O)C[C@@H]2CCC[C@@H]21`, the log fold change Tl+ flux in test [1] was 0.0153 and 0.0206; in test [2], 0.00789 and 0.00803; in test [3], -0.0126 and 0.00594; in test [4] it was 0.0107 and 0.01; in test [5], -0.0118 and -0.0507; in test [6], -0.0152 and 0.00655. Moreover, the log fold change Tl+ flux in test [7] is 0.00822 and 0.0154; in test [8], -0.0515 and 0.000239.

With `COC(=O)C1=C(C)NC(C)=C(C(=O)OCC(C)C)C1c1ccccc1[N+](=O)[O-]` (stereo not drawn), the log fold change Tl+ flux in test [1] is 0.514 (active); in test [2], 0.853 (active); in test [3], 0.622 (active); in test [4] it was 0.676 (active); in test [5], 0.741 (active); in test [6], 0.206 (active). The log fold change Tl+ flux in test [7] is 1.13 (active); in test [8] it was 1.07 (active).

On to `Cc1ccsc1C(=CCCN1CCC[C@@H](C(=O)O)C1)c1sccc1C`, for which the log fold change Tl+ flux in test [1] was 0.0383; in test [2], 0.0453; in test [3] it was 0.0044; in test [4] it was -0.056; in test [5] it was 0.0901 (active); in test [6], 0.0627. The log fold change Tl+ flux in test [7] is 0.0287; in test [8] it was 0.0117.

Turning to `C#C[C@]1(O)CC[C@H]2[C@@H]3CCc4cc(O)ccc4[C@H]3CC[C@@]21C`, the log fold change Tl+ flux is -0.0272 in test [1]; 0.0947 (active) in test [3]; -0.0326 in test [4]; 0.0956 in test [5]; 0.155 (active) in test [6].

On to `CN(C/C=C/C#CC(C)(C)C)Cc1cccc2ccccc12`, for which the log fold change Tl+ flux is -0.0506 in test [1]; -0.0252 in test [2]; 0.0229 in test [3]; -0.0273 in test [4]; -0.3 (active) in test [5]; -0.238 (active) in test [6]. Besides, the figures for the log fold change Tl+ flux in test [7] and in test [8] were -0.00168 and 0.012, respectively.

As to `CCCc1c(OCCCCc2nn[nH]n2)ccc(C(C)=O)c1O`, the log fold change Tl+ flux was 0.0962 (active) in test [1]; 0.186 (active) in test [3]; 0.0659 in test [4]; 0.282 (active) in test [5]; 0.193 (active) in test [6].

Take `CCN1CCN(c2cc3c(cc2F)c(=O)c(C(=O)O)cn3C2CC2)CC1`: the log fold change Tl+ flux was -0.0171 in test [1]; 0.015 in test [2]; 0.00572 in test [3]; -0.0438 in test [4]; 0.0122 in test [5]; 0.0322 in test [6]. Further, the log fold change Tl+ flux in test [7] was 0.0288; in test [8] it was 0.165 (active).
